Several values for one entry are separate records, joined by “and”; a condition that tells them apart may be missing. Identical values can stand only once. The whole screen tested about 5,500 compounds, of which about 2,000 (36%) were called active. About 18% were inconclusive and are not listed. No stated cut-off is given here; in the data, active means normalized growth mostly below about 0.91 (no sharp cut-off); inconclusive means no clear call, values can overlap the other calls; inactive means mostly above about 0.92. The list shows a part of the results.
Experiment: chemical genetic growth profiling, strain panel (AID 1159580);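 further: tested at 20 µM; growth read once vehicle control cultures reached saturation at 30 °C; 1 = growth at the plate median or of vehicle wells; lower values mean less growth of the strain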
Conditions: S. cerevisiae deletion strains, growth OD

Measured: normalized growth

CO[C@@]1(NC(=O)CSCC#N)C(=O)N2C(C(=O)O)=C(CSc3nnnn3C)CSC21 (stereo partly specified)
inactive: locus YAL013W, strain DEP1, hits give low values 1.01 | locus YAL021C, strain ccr4, hits give low values 0.941 | locus YAL026C, strain drs2, hits give low values 0.985 | locus YAL030W, strain snc1, hits give low values 0.988 | locus YBL061C, strain skt5, hits give low values 0.985 | locus YBR009C, strain hhf1, hits give low values 0.988 | locus YBR021W, strain FUR4, hits give low values 1 | locus YBR023C, strain chs3, hits give low values 0.994 | locus YBR171W, strain sec66, hits give low values 0.997 | locus YBR229C, strain ROT2, hits give low values 1.01 | locus YBR231C, strain swc5, hits give low values 0.981 | locus YBR279W, strain paf1, hits give low values 0.981 | locus YCL011C, strain gbp2, hits give low values 0.993 | locus YCL016C, strain dcc1, hits give low values 0.975 | locus YCL029C, strain bik1, hits give low values 1.03 | locus YCL069W, strain vba3, hits give low values 0.986 | locus YCR088W, strain abp1, hits give low values 0.996 | locus YDL005C, strain med2, hits give low values 0.909 | locus YDL035C, strain GPR1, hits give low values 1.02 | locus YDL040C, strain nat1, hits give low values 0.988 | locus YDL074C, strain BRE1, hits give low values 1.03 | locus YDL101C, strain DUN1, hits give low values 1.01 | locus YDL134C, strain PPH21, hits give low values 1.01 | locus YDL185W, strain tfp1, hits give low values 1.03 | locus YDL192W, strain arf1, hits give low values 1.04 | locus YDR001C, strain nth1, hits give low values 1 | locus YDR069C, strain doa4, hits give low values 0.973 | locus YDR101C, strain arx1, hits give low values 1.03 | locus YDR137W, strain rgp1, hits give low values 0.948 | locus YDR150W, strain NUM1, hits give low values 1.01 | locus YDR159W, strain sac3, hits give low values 0.927 | locus YDR162C, strain NBP2, hits give low values 1.04 | locus YDR195W, strain ref2 1 | locus YDR297W, strain sur2, hits give low values 1 | locus YDR318W, strain mcm21, hits give low values 1.03 | locus YDR334W, strain swr1, hits give low values 1 | locus YDR335W, strain msn5, hits give low values 0.99 | locus YDR388W, hits give low values 1.02 | locus YDR392W, strain spt3, hits give low values 0.878 | locus YDR502C, strain sam2, hits give low values 1.03 | locus YEL003W, strain gim4, hits give low values 1 | locus YEL037C, strain rad23, hits give low values 1 | locus YEL061C, strain CIN8 (second series), hits give low values 1.01 | locus YEL061C, strain CIN8, hits give low values 1.01 | locus YER015W, strain faa2, hits give low values 0.982 | locus YER016W, strain bim1, hits give low values 0.968 | locus YER110C, hits give low values 1.04 | locus YER111C, strain swi4, hits give low values 0.982 | locus YER155C, strain BEM2 (second series), hits give low values 0.968 | locus YER155C, strain BEM2, hits give low values 1.01 | locus YER167W, strain BCK2, hits give low values 1.02 | locus YFR010W, strain ubp6, hits give low values 1 | locus YGL078C, strain dbp3, hits give low values 1.03 | locus YGL086W, strain mad1, hits give low values 1.02 | locus YGL167C, strain pmr1, hits give low values 0.984 | locus YGL173C, strain kem1, hits give low values 0.97 | locus YGL227W, strain vid30, hits give low values 1.01 | locus YGL240W, strain doc1, hits give low values 0.959 | locus YGL248W, strain PDE1, hits give low values 1.01 | locus YGL253W, strain hxk2, hits give low values 0.998 | locus YGR078C, strain PAC10, hits give low values 1.01 | locus YGR135W, strain pre9, hits give low values 1.01 | locus YGR229C, strain SMI1, hits give low values 1.02 | locus YGR252W, strain gcn5, hits give low values 1.07 | locus YHR013C, strain ard1, hits give low values 0.964 | locus YHR027C, strain rpn1, hits give low values 0.98 | locus YHR030C, strain SLT2, hits give low values 1.01 and 0.983 | locus YHR079C, strain IRE1 (second series), hits give low values 1.02 | locus YHR079C, strain IRE1, hits give low values 0.986 | locus YHR094C, strain hxt1, hits give low values 1.03 | locus YHR129C, strain ARP1, hits give low values 1.01 | locus YHR142W, strain chs7, hits give low values 1.01 | locus YHR200W, strain rpn10, hits give low values 1.04 | locus YIL066C, strain RNR3, hits give low values 1.03 | locus YIL073C, strain SPO22, hits give low values 1.13 | locus YIL125W, strain kgd1, hits give low values 1.03 | locus YIR030C, strain dcg1, hits give low values 1.03 | locus YJL092W, strain hpr5, hits give low values 1 | locus YJL095W, strain BCK1 (second series), hits give low values 0.979 | locus YJL095W, strain BCK1, hits give low values 1.01 and 0.98 | locus YJL115W, strain asf1, hits give low values 0.984 | locus YJL129C, strain trk1, hits give low values 0.99 | locus YJL134W, strain LCB3, hits give low values 1 | locus YJL154C, strain vps35, hits give low values 1 | locus YJL164C, strain tpk1, hits give low values 0.973 | locus YJL166W, strain qcr8, hits give low values 0.978 | locus YJL168C, strain set2, hits give low values 1.04 | locus YJL187C, strain SWE1 (second series), hits give low values 1.01 | locus YJL187C, strain SWE1, hits give low values 0.985 | locus YJR043C, strain POL32, hits give low values 1.01 | locus YJR066W, strain TOR1, hits give low values 0.942

— PubChem BioAssay AID1159580 (chemical genetic matrix, 2015)
